# Screening data from PubChem.
# This is a sample that favours compounds with a hit; in the whole collection about 17% have one here.
# HepG2 viability – kills HepG2 cells in TGF-b inhibitor counter-screen; HepG2 CAGA-GFP viability, ATP luminescence, 18 h; Potency, µM (doses to about 46.1 µM), inactives show at the highest dose activity change, negative = cytotoxicity, hits mostly cytotoxic; 0.76% of 410,000 active
#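 HepG2 CAGA-GFP cells (1000/well, DMEM with 1% FBS) received compound, then TGF-beta at 500 pg/mL final, and were incubated 18 hours at 37 degrees C. Viability was read by CellTiter-Glo luminescence. Media-only wells were set as complete cell-killing and DMSO as no toxicity.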
# TGFb SMAD3 inh – inhibitors of TGF-b signaling; HepG2 CAGA-GFP TGF-b/SMAD3 reporter, GFP fluorescence, 18 h; TGF-beta stimulated, 500 pg/mL final; Potency, µM (highest dose often 46.1 µM), inactives show at the top dose activity, negative = inhibition, usual class: inhibitors; 1.2% of 410,000 active; note: % is set by controls: 0 for no effect and ±100 for the full control effect; nearly all actives have a fitted effect of over 65% in size
#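 Smad-responsive CAGA-GFP expression was quantified in HEPG2 cells exposed to compounds and 500 pg/mL final TGF-beta for 18 h at 37 degrees C; unstimulated wells defined full inhibition.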
# ATXN viability – reduces viability in counter-screen for ATXN expression inhibitors. S2 cells (HEK-293 line with an ATXN2-luciferase reporter) viability, CellTiter-Fluor protease fluorescence, 24 h. Potency, µM (highest dose often 56.7 µM), usual class: cytotoxic. 0.49% of 400,000 active; note: nearly all actives have a fitted effect of over 40% in size
# ATXN2 expr inh – ATXN2 expression inhibition. HEK-293 ATXN2-luciferase reporter, luminescence, 24 h. AID 1745845. 0.72% of 360,000 active. Potency, µM (top dose mostly 57 µM), for inactives: at the highest dose activity change, negative = inhibition, hits mostly inhibitors; note: % is set by controls: 0 for no effect and ±100 for the full control effect; nearly all actives have a fitted effect of over 55% in size
#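 qHTS (up to 57 uM final) was run with 24 h compound exposure of reporter cells at 37 °C. Each well was multiplexed: SteadyGlo luminescence measured ATXN2-luciferase expression after a fluorogenic Gly-Phe-AFC viability readout (25 uM final).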
# DT40 TDP1 CPT – growth inhibition of DT40 Tdp1-/-;hTDP1 cells with camptothecin (screen for TDP1 inhibitors); 12% of 420,000 active; AID 686979; Potency, µM (top dose mostly 46.2 µM), for inactives: at the top dose activity change, negative = growth inhibition, actives largely listed as inhibitors; chicken DT40 Tdp1-/-;hTDP1 cells + 20 nM CPT, ATP luminescence, 48 h; note: % is set by controls: 0 for no effect and ±100 for the full control effect; nearly all actives have a fitted effect of over 55% in size
#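 Chicken DT40 Tdp1-/- cells complemented with human TDP1, 400 cells/well, exposed to compounds plus 20 nM camptothecin for at least 48 h at 37 C; viability read as ATP content by CellTiter-Glo luminescence.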
# DT40 TDP1 no CPT – qHTS for Inhibitors of human tyrosyl-DNA phosphodiesterase 1 (TDP1): qHTS in cells in absence of CPT; DT40 Tdp1-/- hTDP1 cells, no CPT, ATP luminescence, 48 h; 15% of 420,000 active; Potency, µM (top dose mostly 46.2 µM), inactives show top-dose activity change, negative = growth inhibition, actives largely listed as inhibitors; note: % is set by controls: 0 for no effect and ±100 for the full control effect; nearly all actives have a fitted effect of over 55% in size
#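 Luminescent ATP content (CellTiter-Glo) served as the growth readout. Knockout chicken DT40 cells expressing human TDP1 were exposed to compounds without camptothecin for a minimum 48 hr at 37 °C.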
# * = called active by the depositor; i = inactive; ? = inconclusive; / = not tested or not shown; ! = repeats disagree; [ ] = dose if it differs, or a comment. Calls come from the whole dose curve; as a rule, active = well fitted curve in the direction sought with a large enough effect; inconclusive = small, poorly fitted or top-dose-only effect, or another doubt; inactive = no such curve, though single readings can be large; an effect the other way counts as inactive or inconclusive. Potency is the fitted concentration of half-maximal effect.
SMILES,HepG2 viability,TGFb SMAD3 inh,ATXN viability,ATXN2 expr inh,DT40 TDP1 CPT,DT40 TDP1 no CPT
CCC(C)Sc1c(C(C)C)cnc2c1c(=O)n(C)c(=O)n2C (stereo unspecified),-46%,-3%,/,/,23µM*,13µM*
O=C(CN1C(=O)c2ccccc2Sc2ccc(C(=O)N3CCOCC3)cc21)Nc1ccc(Cl)cc1F,-9%,-19%,/,/,-11%,-1%
CN(C)CCCC(=O)c1ccc2c(c1)OCO2,-1%,20%,i,-7%,3%,-17%
CC(Oc1cccc(Cl)c1)C(=O)Nc1nc(-c2ccccn2)cs1 (stereo unspecified),12%,?,/,-36%,3.3µM*,5.2µM*
O=C(CSc1nc2ccccc2s1)CSc1nc2ccccc2s1,-32%,-17%,i,14%,4%,-5%
O=C(c1ccc2c3c(cccc13)CC2)C1CCCN(Cc2cccnc2)C1 (stereo unspecified),-20%,-4%,?,?,-20%,?
Cc1ccc(-c2[nH]ncc2/C=N/n2c(COc3ccccc3C)nc3ccccc3c2=O)cc1,5.6µM*,13µM*,/,28µM*,21µM*,16µM*
Cc1nc(SC(C)C(=O)Nc2ccccc2C)cc(-c2ccccc2)n1 (stereo unspecified),-35%,?,/,/,15µM*,21µM*
O=C(N1CCOCC1)N1CCN(CC(O)COc2ccc3ccccc3c2)CC1 (stereo unspecified),-2%,9%,i,0%,1%,-29%
COc1cccc(CC2(CO)CCCN(Cc3ccccc3Cl)C2)c1 (stereo unspecified),-11%,-6%,i,27%,?,?
O=[N+]([O-])c1cc(Cl)cc(/C=N/NC(=S)Nc2ccc(S(=O)(=O)N3CCOCC3)cc2)c1O,-8%,-18%,?,-36%,?,?
O=C(CN1CCCC1)Nc1ccccc1Sc1ccc(Cl)cc1,-19%,-18%,i,-21%,-24%,?
CCN(CC)Cc1cc(Nc2c3ccccc3nc3c4ccccc4n(C)c23)cc(CN(CC)CC)c1O,-57%,-30%,32µM*,20µM*,2.6µM*,5.8µM*
Cn1c(=O)c2c(SCC(=O)Nc3nccs3)nc(C3CC3)nc2n(C)c1=O,-9%,-2%,i,-1%,23µM*,18µM*
O=C(NCc1cccnc1)c1cn(-c2ccccc2)nc1-c1ccccc1,0%,0%,i,22%,12%,-10%
COc1ccc(/C=C/C(=O)N2CCc3c(cnc(C)c3CNC(=O)c3ccsc3)C2)cc1OC,/,/,i,/,6%[9.04 µM],-27%
CCc1ccccc1OCCSc1nnc(-c2cc(OC)c(OC)c(OC)c2)o1,-33%,?,i,-25%,18µM*,18µM*
CC(=O)Nc1cccc(C(=O)OC(C(=O)c2ccc(C)c(C)c2)c2ccccc2)c1 (stereo unspecified),6%,-16%,i,-22%,16µM*,16µM*
N/C(=N\C(=S)Nc1ccccc1)c1ccccc1,-2%,4%,i,84%,?,16µM*
CSc1cccc(NC(=O)C2CCCN2S(=O)(=O)c2ccc(Br)s2)c1 (stereo unspecified),-27%,-1%,i,-14%,?,23µM*
O=C(c1ccoc1)N1CCCC(N2CCN(c3ccc(F)cc3)CC2)C1 (stereo unspecified),1%,-2%,i,-6%,-14%,-5%
CCCCCCCCN1C(=O)[C@H](CC(=O)NCCCOCCCC)C[C@@]2(C(=O)OC)CC(C)(C)CC=C12,/,/,/,/,?,15µM*
O=C(CSc1nc(=O)n(Cc2ccco2)c2c1CCC2)Nc1cccc(F)c1,-22%,7.9µM*,i,?,?,-20%
